The list is not random: actives were taken first. Their share in the collection is about 6.6%.
KB-V1 MDR tox – kills drug-selected multidrug resistant KB-V1 cells; KB-V1 MDR cells viability, CellTiter-Glo, 72 h; Potency, µM (doses to about 46.1 µM), usual class: cytotoxic; 400,000 compounds, 3.4% hits; AID 1347076; also: % is scaled to controls: 0 for no effect and ±100 for the full control effect; nearly all actives have a fitted effect of over 60% in size
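Luminescent ATP read-out (CellTiter-Glo, 10 min) measures survival of drug-selected KB-V1 MDR cells after 72 h, 37 degrees C compound exposure. Medium: phenol-red-free DMEM, 10% FBS. Values from fitted concentration-response curves.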
TGFb SMAD3 inh – blocks TGF-b signaling; HepG2 CAGA-GFP TGF-b/SMAD3 reporter, GFP fluorescence, 18 h; TGF-beta stimulated, 500 pg/mL final; Potency, µM (top dose mostly 46.1 µM), for the others: at the highest dose activity, negative = inhibition, most hits filed as inhibitors; 410,000 compounds, 1.2% hits; AID 588855; also: % is scaled to controls: 0 for no effect and ±100 for the full control effect; nearly all actives have a fitted effect of over 65% in size
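Per well, imaged GFP fluorescence of HEPG2 CAGA-GFP cells gives the signal; cells get compound, then TGF-beta (500 pg/mL final), 18 h at 37 degrees C; %Activity versus -TGF-beta and +DMSO controls.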
HT1080NT lethal – kills 2HG-producing HT-1080-NT fibrosarcoma cells; Potency, µM (series often up to 46.1 µM), for inactives: at the highest dose activity, negative = less viability, most hits filed as cytotoxic; 360,000 compounds, 1.6% hits; HT-1080-NT fibrosarcoma viability, CellTiter-Glo ATP luminescence, 48 h;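 also: NT is the 2HG producing partner of a matched IDH1 knockdown line; 0% = DMSO-treated cells and -100% = media-only wells without cells; nearly all actives have a fitted effect of over 55% in size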
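Fibrosarcoma NT cells, 750 per well in 5% FBS RPMI, were exposed to compound for 48 hours. Viability: CellTiter-Glo luminescence.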
KB-3-1 cytotox – kills parental KB-3-1 adenocarcinoma cells. Potency, µM (titrated, usually from 46.1 µM), actives largely listed as cytotoxic. 400,000 compounds, 1.4% hits. KB-3-1 viability, CellTiter-Glo ATP luminescence, 72 h; also: % is scaled to controls: 0 for no effect and ±100 for the full control effect; nearly all actives have a fitted effect of over 60% in size
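Using CellTiter-Glo luminescence, growth of non-resistant KB-3-1 adenocarcinoma cells is assessed 72 h after pin-tool compound addition at 37 °C. Normalized responses across the concentration series yield fitted curves.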
HT1080 IDH1KD tx – HT-1080 IDH1 knockdown cell toxicity (counter line); HT-1080 IDH1 knockdown viability, ATP luminescence, 48 h; Potency, µM (doses to about 46.1 µM), without a hit: at the highest dose activity, negative = toxicity, actives largely listed as cytotoxic; 360,000 compounds, 2% hits;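 also: 0% = DMSO wells and -100% = cell-free medium wells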
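CellTiter-Glo luminescence after 48 h compound exposure at 37 degrees C of IDH1-knockdown HT-1080 cells in 5% FBS RPMI. %Activity scaled between DMSO wells and cell-free media wells, with curves fitted and assigned curve classes.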
HepG2 tox – kills HepG2 cells in TGF-b inhibitor counter-screen; Potency, µM (series often up to 46.1 µM), for inactives: top-dose activity change, negative = cytotoxicity, hits mostly cytotoxic; HepG2 CAGA-GFP viability, ATP luminescence, 18 h; AID 588856; 410,000 compounds, 0.76% hits
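CellTiter-Glo luminescence gave cytotoxicity after 18 hours at 37 degrees C. The cells were HepG2 CAGA-GFP in 1% FBS DMEM, stimulated with 500 pg/mL TGF-beta after compound addition. %Activity was normalised to no-cell wells (complete cell-killing) and DMSO (no toxicity), and curves were fitted and classified.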
* hit, by the source's call; i = inactive; ? = inconclusive; . = not tested or not shown; ! = not active in a repeat. Calls follow the shape of the dose curve; as a rule, active = well fitted curve in the direction sought with a large enough effect; inconclusive = small, poorly fitted or top-dose-only effect, or another doubt; inactive = no such curve, though single readings can be large; an effect the other way counts as inactive or inconclusive. Potency is read from the fitted curve at half-maximal effect.

SMILES	KB-V1 MDR tox	TGFb SMAD3 inh	HT1080NT lethal	KB-3-1 cytotox	HT1080 IDH1KD tx	HepG2 tox
CC(C)(C)c1cc(CN(CCO)CCO)c(O)c(C(C)(C)C)c1	i	?	-20%	i	-21%	-30%
CCn1c(=O)c2cc(C(=O)NCCCN3CCN(C)CC3)sc2c2ccccc21	i	37%	.	i	.	-9%
C[n+]1c(-c2ccccc2)cc2c(=Cc3ccccc3)c3ccccc3n21	?	18µM*	?	?	16µM*	-24%
CCCN(CCC)C(=S)NC(=O)c1ccc(Cl)cc1Cl	?	?	3.2µM*	i	2.5µM*	-18%
CCSC1=C(C#N)C(c2cccs2)C(C(=O)OC)=C(C)N1 (stereo not given)	21µM*	-19%	1%	i	9%	-23%
CN(Cc1ccccn1)C(=O)c1cc(COc2ccc(F)cc2Cl)on1	?	-21%	2%	i	3%	-44%
CCC(C)c1ccc(NC(=S)NC2CCN(Cc3ccccc3)CC2)cc1 (stereo not given)	?	10µM*	18µM*	?	?	14µM*
COc1ccc(CCNC(=O)CCc2cn(Cc3ccc(F)cc3)c3ccccc23)cc1OC	.	?	.	.	.	-13%
Cc1cc2ccc(C)c(C)c2nc1SCC(=O)c1cccs1	15µM*	29%	?	?	?	-5%
COc1ccc(C(=O)CC2(O)C(=O)N(Cc3cccc(C(F)(F)F)c3)c3ccccc32)cc1 (stereo not given)	15µM*	?	.	?	.	-106%
CNC(=S)Nc1ccc(N2CCN(c3ccc(C(F)(F)F)cn3)CC2)nc1	i	-22%	-6%	i	-3%	-8%
COc1ccc(CNC(=O)c2ccc3c(c2)nc2n3CCC(C)C2)c(OC)c1 (stereo not given)	.	-7%	.	.	.	-18%
CNC(=O)C1CCN(Cc2cc3ccccc3n2Cc2ccccc2C)CC1	i	-29%	.	i	.	-35%
CCCCC(=O)N1CCc2cc(OC)c(OC)cc2C1COc1ccc(C(=O)OCC)cc1 (stereo not given)	?	-22%	.	i	.	-31%
COC(=O)c1ccccc1NC(=O)Cn1cc(S(=O)(=O)Cc2ccccc2F)c2ccccc21	i	0%	.	i	.	-13%
CCCN(CCC)c1nc(N)nc(C#N)n1	?	-10%	.	i	.	-13%
CN(C)CCN(C(=O)c1ccco1)c1nc2cc3c(cc2s1)OCCO3	i	-10%	-22%	?	-13%	0%
Cc1ccc(S(=O)(=O)Nc2ccc3nc(C)oc3c2)cc1	2.9µM*	?	0%	?	-21%	-21%
O=C1NC(CCc2ccccc2)C(=O)N1Cc1ccccc1Cl (stereo not given)	16µM*	-4%	2%	i	0%	14%
CCOC(=O)c1ccc(-c2ccc(/C=C(\C#N)C(=O)Nc3c(C)cccc3Cl)o2)cc1	i	-1%	.	i	.	-1%
COc1ccc(-c2nc3scc(CCNS(=O)(=O)c4c(C)cc(C)cc4C)n3n2)cc1OC	.	0%	.	.	.	6%
Cc1cnc(NC(=O)c2ccc3c(c2)OCCO3)s1	?	-11%	7.3µM*	5.8µM*	7.3µM*	-47%
CCOCCc1nn2c(=O)cc(COC(=O)c3ccc4c(c3)OCO4)nc2s1	i	10%	.	i	.	13%
COc1cccc(CNC(=O)CCc2c(C)nn(-c3ccc(N4CCOCC4)nn3)c2C)c1	i	?	.	i	.	-12%
COc1ccc(C(=O)C2CCN(C(=O)c3ccc(C)cc3)CC2)cc1	?	-7%	-16%	i	-22%	-7%
SMILES	KB-V1 MDR tox	TGFb SMAD3 inh	HT1080NT lethal	KB-3-1 cytotox	HT1080 IDH1KD tx	HepG2 tox
CC1(C)CC2CC(C)(CN2C(=O)c2cc(-c3ccc(O)cc3)on2)C1 (stereo not given)	i	?	?	i	?	-127%
Cc1ccc(CN2CCN(Cc3nc(C(C)C)cs3)CC2CCO)cc1 (stereo not given)	i	-22%	-25%	i	3%	0%
O=C(CCn1c(=O)[nH]c2ccsc2c1=O)N1CCN(c2cccc(Cl)c2)CC1	i	-6%	-1%	21µM*	?	-16%
COc1ccc(OC)c(-c2csc(-c3c(N)c(C(=O)c4ccc(Cl)cc4)n4ccccc34)n2)c1	i	-1%	.	i	.	3%
COCCNc1nc(NCc2cccc(OC)c2)c2sc(-c3ccccc3)cc2n1	i	?	?	?	?	11µM*
Cc1ccc(C(c2nc3ccccc3[nH]2)n2c(-c3ccccc3)nc3ccccc32)cc1 (stereo not given)	i	20µM*	-19%	i	?	-61%
COc1ccc(NS(=O)(=O)c2ccc(C(=O)N3CCCCCC3)cc2)cc1	i	?	18µM*	?	-10%	6%
COc1cccc(-c2nnc(SCC(=O)N(C)C3CCCCC3)o2)c1	i	-8%	.	i	.	-19%
Cc1ccccc1CNC(=O)CN1C(=O)CCCc2ccccc21	i	9%	.	i	.	-12%
CCOC(=O)N1CCN(C/C(C)=C/c2ccccc2)CC1	15µM*	-8%	11%	i	2%	4%
Cc1ccc(S(=O)(=O)Nc2ccc3ccccc3c2[N+](=O)[O-])cc1	i	?	?	i	-21%	-31%
O=C(Nc1ccc(Cl)cc1)c1nc[nH]c1C(=O)NCc1ccccc1	16µM*	?	?	?	-21%	-37%
Cc1ccc2[nH]c(=O)c(CN(C(=O)c3cccs3)c3ccccc3)cc2c1	3.3µM*	?	-3%	?	-11%	11%
O=C(/C=C/c1ccco1)Nc1nc(-c2ccccn2)cs1	i	?	-17%	i	-19%	15%
Cc1cc(C)c2c(CCl)cc(=O)oc2c1	?	?	?	?	1.3µM*	-37%
CC(NC(=O)c1cccc2c1Oc1ccccc1S2)C(=O)O (stereo not given)	i	0%	6%	i	2%	-42%

Screening results as filed in PubChem BioAssay.
